± gives the standard deviation.

The results in this text go back to the supplement of paper PMC10646978.

What all share (details): modulator concentration 10 µM
In assay [1] the test system is RAW-Dual (murine macrophage reporter line). In words: NF-kB reporter (SEAP) activity fold change vs agonist alone; higher = enhanced NF-kB activity. The gist of the method:
(§1)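 RAW-Dual murine macrophage reporter cells were seeded at 50 000 per well in 384-well plates and pre-incubated 1 hour at 37 °C with compound pin-transferred to 10 μM final. After 1 hour, a PRR agonist was added and cells incubated overnight. Supernatant NF-κB (SEAP, QUANTI-Blue, 620 nm absorbance) and IRF (Lucia luciferase, QUANTI-Luc, luminescence) signals were divided by the mean agonist-only control on the same plate to give fold change. Two replicate plates were averaged, with errors by propagation.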

Assay [2] shares this test system. In words: IRF reporter (Lucia luciferase) activity fold change vs agonist alone; higher = enhanced IRF activity. The procedure, abridged:
as §1

For assay [3] the test system is unchanged. The assay is described as follows: viability score (confluency relative to resting cells, overnight) (fraction); higher = more viable, active = viable (0.7 or more). The procedure, abridged: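 A compound met the cutoff when both of two confluency masks exceeded 70% of resting cells. Those masks were made with IncuCyte software from IncuCyte images of RAW-Dual macrophages treated overnight at 10 μM final. This is the basis of the viability score, which is confluency relative to resting cells.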

Setting [4] is: agonist: CpG ODN 1826 0.5 ug/mL.

Turning to `Cc1cccc(-c2cc3nc(C)c(Cl)c(O)n3n2)c1`, the NF-kB reporter worked out at 1.04 ± 0.058 in assay [1] (setting [4]), 1.04 ± 0.091 in assay [1] (agonist: LPS 0.1 ug/mL) and 0.948 ± 0.025 in assay [1] (agonist: MPLA […]). Also, the IRF reporter is 1.04 ± 0.039 in assay [2] (agonist: 3'3'-cGAMP 10 ug/mL), 1 ± 0.1 in assay [2] (agonist: LPS 0.1 ug/mL) and 1.04 ± 0.24 in assay [2] (agonist: MPLA […]). In assay [3], the viability score is 0.996 (active).

For the compound `O=Cc1c[nH]c2ccccc12`, the NF-kB reporter was determined as 0.913 ± 0.2 in assay [1] (setting [4]), 1.5 ± 0.14 in assay [1] (agonist: LPS 0.1 ug/mL) and 1.4 ± 0.23 in assay [1] (agonist: MPLA […]). Besides, the values for the IRF reporter in assay [2] (agonist: 3'3'-cGAMP 10 ug/mL), in assay [2] (agonist: LPS 0.1 ug/mL) and in assay [2] (agonist: MPLA […]) were 0.982 ± 0.04, 1.25 ± 0.26 and 1.54 ± 0.16, respectively. In assay [3], the viability score was 0.985 (active).

As for `O=C(NC1CCCCC1)c1cccc(C(F)(F)F)c1`, the NF-kB reporter is 0.851 ± 0.31 in assay [1] (setting [4]), 1.09 ± 0.14 in assay [1] (agonist: LPS 0.1 ug/mL) and 1 ± 0.12 in assay [1] (agonist: MPLA […]). For the same compound, the IRF reporter was determined as 0.775 ± 0.033 in assay [2] (agonist: 3'3'-cGAMP 10 ug/mL), 1.15 ± 0.16 in assay [2] (agonist: LPS 0.1 ug/mL) and 1.47 ± 0.3 in assay [2] (agonist: MPLA […]). Moreover, the viability score in assay [3] is 0.997 (active).

`CCN(CC)CCNc1ccc(CO)c2sc3ccccc3c(=O)c12` [Prestw-355]: the NF-kB reporter was found to be 0.178 ± 0.01 in assay [1] (setting [4]), 0.705 ± 0.065 in assay [1] (agonist: LPS 0.1 ug/mL) and 1.09 ± 0.14 in assay [1] (agonist: MPLA […]). Further, the figures for the IRF reporter in assay [2] (agonist: 3'3'-cGAMP 10 ug/mL), in assay [2] (agonist: LPS 0.1 ug/mL) and in assay [2] (agonist: MPLA […]) were 0.408 ± 0.024, 0.964 ± 0.13 and 1.97 ± 0.17, respectively. Besides, the viability score in assay [3] was 0.907 (active).

As to `CC(=O)Nc1ccc(CC(=O)N2C3C=CCC2CC3)cc1` (centres undefined), the NF-kB reporter in assay [1] (setting [4]) turned out to be 1.32 ± 0.32; in assay [1] (agonist: LPS 0.1 ug/mL) it was 1.06 ± 0.059; in assay [1] (agonist: MPLA […]), 1.04 ± 0.14. For the same compound, the IRF reporter was found to be 1.01 ± 0.034 in assay [2] (agonist: 3'3'-cGAMP 10 ug/mL), 1.23 ± 0.14 in assay [2] (agonist: LPS 0.1 ug/mL) and 1.14 ± 0.19 in assay [2] (agonist: MPLA […]). Moreover, the viability score in assay [3] is 0.954 (active).

For `CN(C)CCN(Cc1ccccc1)Cc1cc(Cl)cc(Cl)c1O`, the NF-kB reporter in assay [1] (setting [4]) turned out to be 0.799 ± 0.063; in assay [1] (agonist: LPS 0.1 ug/mL) it was 0.918 ± 0.081; in assay [1] (agonist: MPLA […]), 0.996 ± 0.086. Besides, the IRF reporter in assay [2] (agonist: 3'3'-cGAMP 10 ug/mL) was 0.947 ± 0.058; in assay [2] (agonist: LPS 0.1 ug/mL) it was 1.29 ± 0.074; in assay [2] (agonist: MPLA […]), 1.32 ± 0.12. Further, in assay [3], the viability score was 1.01 (active).

Consider `CCOC(=O)C1=C(C)N(c2ccc(OC)cc2)C(=O)C1=Cc1ccc(C(C)C)cc1`, for which the NF-kB reporter in assay [1] (setting [4]) worked out at 0.903 ± 0.067; in assay [1] (agonist: LPS 0.1 ug/mL), 1.01 ± 0.083; in assay [1] (agonist: MPLA […]) it was 0.804 ± 0.1. For the same compound, the IRF reporter in assay [2] (agonist: 3'3'-cGAMP 10 ug/mL) was 0.883 ± 0.03; in assay [2] (agonist: LPS 0.1 ug/mL), 1.36 ± 0.21; in assay [2] (agonist: MPLA […]), 1.33 ± 0.12. Besides, in assay [3], the viability score is 0.997 (active).

For the compound `O=C(C1=C(O)C(=O)N(c2nccs2)C1c1ccccc1)c1cc2ccccc2o1` (centres undefined), the results for the NF-kB reporter in assay [1] (setting [4]), in assay [1] (agonist: LPS 0.1 ug/mL) and in assay [1] (agonist: MPLA […]) were 0.928 ± 0.054, 1.57 ± 0.12 and 0.97 ± 0.062, respectively. The values for the IRF reporter in assay [2] (agonist: 3'3'-cGAMP 10 ug/mL), in assay [2] (agonist: LPS 0.1 ug/mL) and in assay [2] (agonist: MPLA […]) were 0.664 ± 0.026, 0.967 ± 0.19 and 0.885 ± 0.082, respectively. For the same compound, the viability score in assay [3] was 0.997 (active).

Consider `COc1ccc(S(=O)(=O)N(CC(=O)Nc2ccccc2Br)c2ccc(C)cc2)cc1OC`, for which the NF-kB reporter is 0.735 ± 0.067 in assay [1] (setting [4]), 0.773 ± 0.076 in assay [1] (agonist: LPS 0.1 ug/mL) and 0.864 ± 0.041 in assay [1] (agonist: MPLA […]). Besides, the IRF reporter came to 0.858 ± 0.086 in assay [2] (agonist: 3'3'-cGAMP 10 ug/mL), 1.04 ± 0.11 in assay [2] (agonist: LPS 0.1 ug/mL) and 1.1 ± 0.17 in assay [2] (agonist: MPLA […]). The viability score in assay [3] is 1 (active).

Consider `NCCCS(=O)(=O)O`, for which the NF-kB reporter was determined as 0.883 ± 0.069 in assay [1] (setting [4]), 1 ± 0.072 in assay [1] (agonist: LPS 0.1 ug/mL) and 0.98 ± 0.024 in assay [1] (agonist: MPLA […]). Moreover, the IRF reporter is 1.06 ± 0.058 in assay [2] (agonist: 3'3'-cGAMP 10 ug/mL), 0.978 ± 0.039 in assay [2] (agonist: LPS 0.1 ug/mL) and 0.891 ± 0.12 in assay [2] (agonist: MPLA […]). Besides, in assay [3], the viability score was 0.998 (active).

Regarding `COc1ccc(CNCc2ccc3ccccc3c2)cc1OC`, the NF-kB reporter stood at 0.722 ± 0.064 in assay [1] (setting [4]), 1 ± 0.07 in assay [1] (agonist: LPS 0.1 ug/mL) and 0.943 ± 0.05 in assay [1] (agonist: MPLA […]). In addition, the IRF reporter in assay [2] (agonist: 3'3'-cGAMP 10 ug/mL) worked out at 0.784 ± 0.035; in assay [2] (agonist: LPS 0.1 ug/mL), 1.04 ± 0.059; in assay [2] (agonist: MPLA […]), 0.961 ± 0.2. Besides, the viability score in assay [3] is 0.999 (active).

Take `COC(=O)C(CCSC)NC(=O)c1cc(OC)c(OC)c(OC)c1` (centres undefined): the results for the NF-kB reporter in assay [1] (setting [4]), in assay [1] (agonist: LPS 0.1 ug/mL) and in assay [1] (agonist: MPLA […]) were 1.08 ± 0.18, 1.09 ± 0.096 and 1.1 ± 0.14, respectively. In addition, the figures for the IRF reporter in assay [2] (agonist: 3'3'-cGAMP 10 ug/mL), in assay [2] (agonist: LPS 0.1 ug/mL) and in assay [2] (agonist: MPLA […]) were 1.02 ± 0.031, 0.923 ± 0.089 and 1.07 ± 0.12, respectively. Further, the viability score in assay [3] was 0.712 (active).
